Four molecules from PubChem BioAssay (EPA / NIEHS) can be followed below.

Active and inactive are the calls of the source. The calls were made as follows: active = hit-call score of the fitted dose curve at least 0.9, where 1 is the maximum; inactive = score below 0.9.

A short description of assay [1]: ATG_GLI_CIS: Attagene CIS-FACTORIAL HepG2 Assay for human Zinc Finger Protein GLI1 (AID 2282945). As to conditions: HepG2, Attagene cis-factorial reporter mRNA, GLI element; actives raise or lower the signal. An outline of the steps:
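HepG2 cells transiently transfected with cis-promoter multiplexed reporter units report endogenous transcription factor activity. After 24 h chemical exposure, reporter mRNA was quantified by RT-PCR, 6-FAM labelling, HpaI digestion and capillary electrophoresis, with bidirectional fitting against DMSO.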

Assay [2] in a line: ATG_GRE_CIS: Attagene CIS-FACTORIAL HepG2 Assay for human Glucocorticoid Response Elements (GRE) (AID 2282947). As to conditions: HepG2 GRE cis-reporter, Attagene multiplex mRNA; actives raise or lower the signal. The method in brief: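 HepG2 cells transiently transfected with multiple cis-promoter reporter units measure endogenous TF activity; 24 h compound exposure. Reporter mRNA quantified by RT-PCR, FAM labelling, HpaI digestion and capillary electrophoresis; bidirectional fit vs DMSO baseline.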

Assay [3] in a line: ATG_ISRE_CIS: Attagene CIS-FACTORIAL HepG2 Assay for human Interferon Regulatory Factor 1 (IRF1) binding to an Interferon-Stimulated Response Element (ISRE) (AID 2282948). The following applies: HepG2 ISRE cis-reporter (Attagene), mRNA transcription readout; actives raise or lower the signal. The method in brief:
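Transfected HepG2 (multiple reporter transcription units, cis elements) dosed 24 h. RNA → oligo(dT) RT → PCR → 6-FAM primer extension → HpaI → CE. DMSO = negative control/baseline.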

The nature of assay [4]: ATG_M_32_CIS: Attagene CIS-FACTORIAL HepG2 Assay for M32 Transcription Factor (Internal Marker) (AID 2282949).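 Also: background control marker of the multiplexed CIS panel rather than a real target.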 As to conditions: HepG2 Attagene cis-factorial M32 reporter, mRNA; actives raise or lower the signal. The method in brief:
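Internal background marker read-out: RT-PCR/capillary electrophoresis fluorescence of reporter transcripts from transiently transfected HepG2 cells after 24 h chemical exposure. Activity fitted bidirectionally relative to DMSO negative control.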

Assay [5] is described as follows: ATG_M_06_CIS: Attagene CIS-FACTORIAL HepG2 Assay for M06 Transcription Factor (Internal Marker) (AID 2282950). As to conditions: HepG2 Attagene CIS-FACTORIAL M06 internal marker reporter; actives raise or lower the signal. The method in brief: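 Terse: HepG2, transient MRTU transfection (FuGene 6), 24 h dosing; total RNA, oligo(dT) RT, PCR, FAM label, HpaI cut, capillary electrophoresis; bidirectional fit vs DMSO baseline; background-control endpoint.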

The target in assay [6] is Hypoxia-inducible factor 1-alpha (Homo sapiens) (UniProt Q16665). Description: ATG_HIF1a_CIS: Attagene CIS-FACTORIAL HepG2 Assay for human Hypoxia Inducible Factor 1 (HIF1A) (AID 2282951). The following applies: HepG2 Attagene cis-factorial HIF1a reporter transcription; actives raise or lower the signal. The method in brief: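 Endogenous-TF cis reporter readout, human HepG2 cells, 24 h incubation; mRNA detected via RT-PCR and capillary electrophoresis fluorescence; DMSO-normalised bidirectional fitting.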
Hypoxia-inducible factor 1-alpha (Homo sapiens), sequence (Q16665 whole entry, looked up): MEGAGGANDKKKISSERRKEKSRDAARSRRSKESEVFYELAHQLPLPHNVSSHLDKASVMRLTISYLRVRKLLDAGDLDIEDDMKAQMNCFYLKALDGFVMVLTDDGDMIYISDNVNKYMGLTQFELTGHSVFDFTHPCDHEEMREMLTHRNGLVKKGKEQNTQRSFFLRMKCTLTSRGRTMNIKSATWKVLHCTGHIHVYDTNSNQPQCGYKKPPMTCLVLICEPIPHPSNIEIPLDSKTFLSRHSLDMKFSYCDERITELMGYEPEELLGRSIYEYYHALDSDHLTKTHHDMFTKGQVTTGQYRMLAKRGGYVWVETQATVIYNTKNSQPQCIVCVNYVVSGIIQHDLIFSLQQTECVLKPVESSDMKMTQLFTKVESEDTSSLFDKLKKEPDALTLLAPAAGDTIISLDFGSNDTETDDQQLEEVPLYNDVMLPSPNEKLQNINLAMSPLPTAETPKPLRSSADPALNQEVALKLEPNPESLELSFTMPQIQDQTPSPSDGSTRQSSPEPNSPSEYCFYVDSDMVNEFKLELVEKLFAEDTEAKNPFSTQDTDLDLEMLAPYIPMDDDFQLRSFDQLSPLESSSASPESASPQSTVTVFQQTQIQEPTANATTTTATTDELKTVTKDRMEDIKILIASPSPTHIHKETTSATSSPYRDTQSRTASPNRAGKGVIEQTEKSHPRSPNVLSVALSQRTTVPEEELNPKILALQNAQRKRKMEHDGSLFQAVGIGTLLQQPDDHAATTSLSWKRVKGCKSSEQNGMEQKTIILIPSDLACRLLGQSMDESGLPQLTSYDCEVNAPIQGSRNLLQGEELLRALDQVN

Assay [7] addresses Hepatocyte nuclear factor 6 (Homo sapiens) (UniProt Q9UBC0). Description: ATG_HNF6_CIS: Attagene CIS-FACTORIAL HepG2 Assay for human Hepatocyte Nuclear Factor 6 (HNF6) (AID 2282952). As to conditions: HepG2 Attagene cis-factorial HNF6 reporter transcription; actives raise or lower the signal. The method in brief: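 HepG2 cells transiently transfected with cis-element-driven multiplexed reporter units measuring endogenous transcription factor activity. After 24 h exposure, reporter mRNA quantified by RT-PCR, FAM-labelled fragments and capillary electrophoresis; bidirectional fitting versus DMSO.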

For assay [8], the target named is Heat shock factor protein 1 (Homo sapiens) (UniProt Q00613). Description: ATG_HSE_CIS: Attagene CIS-FACTORIAL HepG2 Assay for human Heat Shock Transcription Factor 1 (HSE) (AID 2282953). As to conditions: HepG2 HSE cis-reporter, Attagene RNA transcription; actives raise or lower the signal. An outline of the steps: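 Read-out: fluorescence of reporter-specific RT-PCR fragments separated by capillary electrophoresis. HepG2 carrying transfected cis-element reporter units; 24 h dosing; activity fitted in both directions relative to DMSO baseline.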
Heat shock factor protein 1 (Homo sapiens), sequence (Q00613 whole entry, looked up, the tested form may be a part): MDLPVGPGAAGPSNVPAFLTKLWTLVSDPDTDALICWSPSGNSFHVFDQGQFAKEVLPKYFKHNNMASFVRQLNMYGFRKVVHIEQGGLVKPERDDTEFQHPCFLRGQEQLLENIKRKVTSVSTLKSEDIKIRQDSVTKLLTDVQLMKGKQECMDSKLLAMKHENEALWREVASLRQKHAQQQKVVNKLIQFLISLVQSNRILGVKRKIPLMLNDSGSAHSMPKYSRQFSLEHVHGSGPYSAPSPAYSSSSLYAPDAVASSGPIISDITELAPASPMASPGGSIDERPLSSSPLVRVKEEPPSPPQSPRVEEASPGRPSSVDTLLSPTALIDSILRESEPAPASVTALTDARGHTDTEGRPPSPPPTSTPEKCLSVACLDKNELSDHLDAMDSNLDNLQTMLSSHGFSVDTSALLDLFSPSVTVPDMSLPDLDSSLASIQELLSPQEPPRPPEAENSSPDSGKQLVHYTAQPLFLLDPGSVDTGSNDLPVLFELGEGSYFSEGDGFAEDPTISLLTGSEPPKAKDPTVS

Assay [9] can be described thus: ATG_MRE_CIS: Attagene CIS-FACTORIAL HepG2 Assay for human Metal Responsive Element (MRE) (AID 2282954). The following applies: HepG2 MRE cis-reporter transcription, Attagene multiplex; actives raise or lower the signal. The method in brief: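 HepG2 cells transiently transfected with multiple cis-element reporter units measure endogenous MTF1-driven transcription. After 24 h compound exposure, reporter mRNA is quantified by RT-PCR with 6-FAM labelling, HpaI digestion and capillary electrophoresis; bidirectional fits versus DMSO.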

A short description of assay [10]: ATG_PBREM_CIS: Attagene CIS-FACTORIAL HepG2 Assay for human Phenobarbital-responsive Enhancer Module (PBREM) (AID 2282955). The following applies: HepG2 PBREM cis-reporter, Attagene multiplexed transcription; actives raise or lower the signal. The method in brief: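 Readout: reporter mRNA, fluorescent RT-PCR fragments separated by capillary electrophoresis. System: HepG2 transiently transfected with cis-regulated reporter units. Exposure: 24 h. Analysis: bidirectional, DMSO baseline.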

Assay [11] deals with Paired box protein Pax-6 (Homo sapiens) (UniProt P26367). Description: ATG_Pax6_CIS: Attagene CIS-FACTORIAL HepG2 Assay for human Paired Box 6 (PAX6) (AID 2282956). The following applies: HepG2 CIS-FACTORIAL PAX6 reporter transcription, RNA readout; actives raise or lower the signal. An outline of the steps: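 Transient MRTU transfection of HepG2 → compound exposure 24 h → TriZol RNA, oligo(dT) RT → PCR, 6-FAM primer extension, HpaI cut → capillary electrophoresis; activity fitted both directions against DMSO.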
Paired box protein Pax-6 (Homo sapiens), sequence (P26367 whole entry, looked up): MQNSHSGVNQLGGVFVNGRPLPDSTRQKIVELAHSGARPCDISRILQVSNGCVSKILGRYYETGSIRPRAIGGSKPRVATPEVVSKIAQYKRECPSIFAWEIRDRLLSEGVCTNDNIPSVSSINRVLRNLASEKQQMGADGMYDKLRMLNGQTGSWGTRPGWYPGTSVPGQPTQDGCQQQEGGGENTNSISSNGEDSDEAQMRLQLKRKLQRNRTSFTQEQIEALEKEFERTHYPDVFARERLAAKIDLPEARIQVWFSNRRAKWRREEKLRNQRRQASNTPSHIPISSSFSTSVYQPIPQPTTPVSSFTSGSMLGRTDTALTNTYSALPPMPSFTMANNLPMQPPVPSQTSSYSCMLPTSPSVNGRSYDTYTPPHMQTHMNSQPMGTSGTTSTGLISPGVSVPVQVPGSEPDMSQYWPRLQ

Assay [12] in a line: ATG_PXRE_CIS: Attagene CIS-FACTORIAL HepG2 Assay for human Pregnane X Receptor Element (PXRE) (AID 2282957). As to conditions: HepG2 Attagene CIS-FACTORIAL PXRE reporter, mRNA; actives raise or lower the signal. The method in brief: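 HepG2 cells transiently transfected with cis-element-driven multiplexed reporter units; after 24 h chemical exposure, reporter mRNA measured by RT-PCR, 6-FAM labelling, HpaI digestion and capillary electrophoresis. Bidirectional fitting relative to DMSO.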

Assay [13] is described as follows: ATG_RORE_CIS: Attagene CIS-FACTORIAL HepG2 Assay for human RAR-related Orphan Receptor Element (RORE) (AID 2282959). As to conditions: HepG2 Attagene cis-factorial RORE reporter, mRNA; actives raise or lower the signal. An outline of the steps:
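Measured here: transcript induction of a cis-regulated reporter in HepG2 cells transiently transfected via FuGene 6. After 24 h, RNA was processed by RT-PCR and fluorescent capillary electrophoresis; DMSO defined baseline activity.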

Assay [14] can be described thus: ATG_Sox_CIS: Attagene CIS-FACTORIAL HepG2 Assay for human SRY-box transcription factor (SOX) (AID 2282960). The following applies: HepG2 Attagene cis-factorial SOX reporter, mRNA; actives raise or lower the signal. The method in brief:
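Using transiently transfected HepG2 cells, reporter transcription driven by cis elements was assessed 24 h after dosing. Signal was fluorescence of capillary-separated RT-PCR products, with DMSO defining baseline activity.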

In assay [15] the target is Transcription factor Sp1 (Homo sapiens) (UniProt P08047). Description: ATG_Sp1_CIS: Attagene CIS-FACTORIAL HepG2 Assay for human Specificity Protein 1 (Sp1) (AID 2282961). As to conditions: HepG2 Sp1 cis-reporter transcription, actives raise or lower the signal. The method in brief:
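After transient transfection of HepG2 cells with cis-promoter reporter units and 24 h chemical treatment, reporter transcripts were quantified by RT-PCR and capillary electrophoresis fluorescence. Gain- and loss-of-signal fitted against DMSO.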

A short description of assay [16]: ATG_SREBP_CIS: Attagene CIS-FACTORIAL HepG2 Assay for human Sterol Regulatory Element Binding (SREBP) (AID 2282962). As to conditions: HepG2 Attagene cis-factorial SREBP reporter, mRNA; actives raise or lower the signal. An outline of the steps: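 Transfected HepG2 (cis-regulated reporter library, endogenous TFs) → compound 24 h → total RNA → oligo(dT) RT → reporter-specific PCR → FAM primer extension, HpaI cut → CE fluorescence. Fit bidirectional vs DMSO.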

For assay [17], the target named is Signal transducer and activator of transcription 3 (Homo sapiens) (UniProt P40763). Description: ATG_STAT3_CIS: Attagene CIS-FACTORIAL HepG2 Assay for human Signal Transducer and Activator of Transcription 3 (STAT3) (AID 2282963). The following applies: HepG2, Attagene cis-factorial STAT3 reporter transcription; actives raise or lower the signal. An outline of the steps: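 HepG2 cells transiently transfected with cis-element-driven multiple reporter transcription units; after 24 h chemical exposure, reporter mRNA measured by RT-PCR, 6-FAM primer-extension labelling, HpaI digestion and capillary electrophoresis. Bidirectional fitting versus DMSO baseline.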
Signal transducer and activator of transcription 3 (Homo sapiens), sequence (P40763 whole entry, looked up): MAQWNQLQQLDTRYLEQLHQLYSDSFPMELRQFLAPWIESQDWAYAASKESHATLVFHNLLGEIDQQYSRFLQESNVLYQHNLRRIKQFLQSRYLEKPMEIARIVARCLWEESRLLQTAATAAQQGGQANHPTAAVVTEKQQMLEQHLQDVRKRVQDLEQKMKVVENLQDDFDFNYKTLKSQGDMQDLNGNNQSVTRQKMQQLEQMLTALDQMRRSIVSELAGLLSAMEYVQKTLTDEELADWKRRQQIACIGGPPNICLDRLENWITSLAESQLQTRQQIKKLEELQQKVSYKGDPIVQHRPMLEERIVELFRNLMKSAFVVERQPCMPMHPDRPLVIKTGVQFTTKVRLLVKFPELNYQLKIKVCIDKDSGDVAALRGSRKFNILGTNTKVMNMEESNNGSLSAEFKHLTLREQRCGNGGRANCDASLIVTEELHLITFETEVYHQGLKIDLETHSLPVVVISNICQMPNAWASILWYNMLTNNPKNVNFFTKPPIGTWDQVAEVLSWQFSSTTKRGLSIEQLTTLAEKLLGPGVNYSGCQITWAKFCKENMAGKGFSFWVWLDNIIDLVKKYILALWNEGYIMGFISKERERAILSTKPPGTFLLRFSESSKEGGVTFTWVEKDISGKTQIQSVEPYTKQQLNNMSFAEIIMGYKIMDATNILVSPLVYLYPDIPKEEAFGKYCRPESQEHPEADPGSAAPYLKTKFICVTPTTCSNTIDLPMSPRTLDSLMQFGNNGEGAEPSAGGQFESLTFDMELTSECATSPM

Assay [18] is described as follows: ATG_TA_CIS: Attagene CIS-FACTORIAL HepG2 Assay for human TA Basal Promoter (AID 2282964). The following applies: HepG2 Attagene CIS-factorial TA basal promoter reporter; actives raise or lower the signal. An outline of the steps:
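Transfected HepG2, 24 h compound exposure; RNA → RT-PCR → FAM primer extension → HpaI cut → CE fluorescence. Gain/loss-of-signal fitted against DMSO negative control. Background-control readout.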

Assay [19] is described as follows: ATG_TCF_b_cat_CIS: Attagene CIS-FACTORIAL HepG2 Assay for human T-Cell-Factor with beta-catenin (TCF/b-cat) (AID 2282965). As to conditions: HepG2 TCF/beta-catenin cis-reporter transcription, actives raise or lower the signal. An outline of the steps: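 HepG2 cells transiently transfected with multiple cis-promoter-regulated reporter transcription units, so endogenous transcription factor activity is measured. Reporter mRNA read 24 hours after dosing by RT-PCR, fluorescent labelling and capillary electrophoresis; bidirectional fitting against DMSO.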

A short description of assay [20]: ATG_PPRE_CIS: Attagene CIS-FACTORIAL HepG2 Assay for human Peroxisome Proliferator-activated Response Element (PPRE) (AID 2282958). As to conditions: HepG2 PPRE cis-element reporter, Attagene transcription factor profiling; actives raise or lower the signal. The method in brief:
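After human HepG2 hepatoma cells were transiently transfected with cis-promoter reporter constructs, they were exposed to test chemicals for 24 hours. Reporter RNA was then reverse-transcribed, PCR-amplified, FAM-labeled, HpaI-digested and quantified by capillary electrophoresis.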

Hepatocyte nuclear factor 6 (Homo sapiens), sequence (Q9UBC0 whole entry, looked up, the tested form may be a part): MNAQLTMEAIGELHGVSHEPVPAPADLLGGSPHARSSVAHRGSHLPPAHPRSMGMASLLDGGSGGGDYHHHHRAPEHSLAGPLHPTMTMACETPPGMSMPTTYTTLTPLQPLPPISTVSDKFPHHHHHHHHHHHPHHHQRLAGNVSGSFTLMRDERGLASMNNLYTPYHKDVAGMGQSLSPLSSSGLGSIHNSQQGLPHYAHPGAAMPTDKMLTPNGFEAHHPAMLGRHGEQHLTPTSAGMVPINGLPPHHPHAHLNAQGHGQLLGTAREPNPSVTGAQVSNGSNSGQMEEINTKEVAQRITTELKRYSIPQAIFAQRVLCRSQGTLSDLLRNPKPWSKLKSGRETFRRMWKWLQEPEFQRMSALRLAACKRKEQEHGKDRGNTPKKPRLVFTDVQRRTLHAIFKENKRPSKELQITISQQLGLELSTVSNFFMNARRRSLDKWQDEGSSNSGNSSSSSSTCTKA
Transcription factor Sp1 (Homo sapiens), sequence (P08047 whole entry, looked up): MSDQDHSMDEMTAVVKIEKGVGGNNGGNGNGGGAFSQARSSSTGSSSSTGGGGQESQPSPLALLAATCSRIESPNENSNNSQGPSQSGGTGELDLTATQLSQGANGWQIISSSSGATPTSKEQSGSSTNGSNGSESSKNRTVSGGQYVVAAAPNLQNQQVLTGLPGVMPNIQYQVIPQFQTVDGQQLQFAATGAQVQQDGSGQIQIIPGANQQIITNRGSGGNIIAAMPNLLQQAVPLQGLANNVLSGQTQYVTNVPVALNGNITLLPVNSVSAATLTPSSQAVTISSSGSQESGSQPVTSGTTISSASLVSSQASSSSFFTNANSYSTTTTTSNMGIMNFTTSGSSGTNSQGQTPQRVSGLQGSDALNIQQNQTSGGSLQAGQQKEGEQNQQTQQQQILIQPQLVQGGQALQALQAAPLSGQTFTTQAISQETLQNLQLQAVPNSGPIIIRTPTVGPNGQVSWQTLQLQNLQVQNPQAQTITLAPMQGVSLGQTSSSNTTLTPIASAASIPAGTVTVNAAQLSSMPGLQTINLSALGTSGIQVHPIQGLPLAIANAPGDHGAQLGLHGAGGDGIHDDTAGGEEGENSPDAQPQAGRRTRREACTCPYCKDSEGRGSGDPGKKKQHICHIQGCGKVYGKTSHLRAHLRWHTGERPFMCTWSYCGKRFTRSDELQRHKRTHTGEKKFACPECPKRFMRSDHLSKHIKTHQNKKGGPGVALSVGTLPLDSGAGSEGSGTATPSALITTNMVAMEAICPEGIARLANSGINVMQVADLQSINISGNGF

The term AC50 denotes the midpoint of the concentration-response curve, whichever way the signal moves. With `O=[N+]([O-])/N=C1\NCCN1Cc1ccc(Cl)nc1`, the molecule was called inactive in assay [1], in assay [2], in [3], in [4], in assay [5] and in assay [6]. The molecule was called inactive in assay [7], in assay [8], in [9], in assay [10], in [11] and in assay [13]. Further, the molecule was called inactive in [14], in assay [15], in [16], in assay [17], in [18] and in assay [19]. Also, the AC50 in assay [12] is 30.6 µM (active).
Take `O=C(O)COc1ccc(Cl)cc1Cl`: the result in [1], in assay [2], in [3], in [4], in assay [5] and in assay [6] was inactive. For the same molecule, the outcome in [7], in assay [9], in assay [11], in assay [12], in assay [14] and in assay [15] was inactive. Moreover, the call in [16], in assay [17], in assay [18] and in [19] was inactive.
For the molecule `CC[C@H](C)[C@H]1O[C@]2(C=C[C@@H]1C)C[C@@H]1C[C@@H](C/C=C(\C)[C@@H](O[C@H]3C[C@H](OC)[C@@H](O[C@H]4C[C@H](OC)[C@@H](O)[C@H](C)O4)[C@H](C)O3)[C@@H](C)/C=C/C=C3\CO[C@@H]4[C@H](O)C(C)=C[C@@H](C(=O)O1)[C@]34O)O2` (tested in a mixture with another compound), the outcome in [1], in [2], in assay [3], in assay [4], in [5] and in assay [6] was inactive. In addition, the call in assay [7], in assay [8], in [9], in assay [10], in assay [11] and in assay [14] was inactive. The outcome in [15], in [16], in assay [17], in assay [18] and in assay [19] was inactive. Further, the AC50 in assay [12] was 1.75 µM (active).
In the case of `C#CCN1C(=O)COc2cc(F)c(N3C(=O)C4=C(CCCC4)C3=O)cc21`, the call in [1], in assay [2], in assay [3], in [4], in [5] and in [6] was inactive. Besides, the result in assay [7], in assay [8], in assay [9], in assay [10], in assay [11] and in assay [14] was inactive. Moreover, the molecule was called inactive in [15], in assay [16], in assay [17], in assay [18] and in [19]. The AC50 in assay [12] was 23.8 µM (active); in assay [20], 12.5 µM (active).
